DT40 TDP1 CPT – growth inhibition of DT40 Tdp1-/-;hTDP1 cells with camptothecin (screen for TDP1 inhibitors); chicken DT40 Tdp1-/-;hTDP1 cells + 20 nM CPT, ATP luminescence, 48 h; Potency, µM (series often up to 46.2 µM), inactives show top-dose activity change, negative = growth inhibition, most hits filed as inhibitors; actives 12% (n = 420,000); further: potency means the concentration at half of the fitted maximal effect; nearly all actives have a fitted effect of over 55% in size
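Chicken DT40 Tdp1-/- cells complemented with human TDP1, 400 cells/well, exposed to compounds plus 20 nM camptothecin for at least 48 h at 37 C; viability read as ATP content by CellTiter-Glo luminescence.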
HT1080 IDH1KD tx – kills HT-1080 cells with IDH1 knockdown; HT-1080 IDH1 knockdown viability, ATP luminescence, 48 h; Potency, µM (highest dose often 46.1 µM), without a hit: at the highest dose activity, negative = toxicity, actives largely listed as cytotoxic; actives 2% (n = 360,000);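 further: potency means the concentration at half of the fitted maximal effect; 0% = DMSO wells and -100% = cell-free medium wells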
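Cytotoxicity counter-line: IDH1KD HT-1080, 48 h, CellTiter-Glo. Curves classed by r2, magnitude and activity.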
HT1080NT lethal – kills 2HG-producing HT-1080-NT fibrosarcoma cells | actives 1.6% (n = 360,000) | HT-1080-NT fibrosarcoma viability, CellTiter-Glo ATP luminescence, 48 h | AID 686970 | Potency, µM (series often up to 46.1 µM), for the others: top-dose activity, negative = less viability, actives largely listed as cytotoxic;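 further: NT is the 2HG producing partner of a matched IDH1 knockdown line; potency means the concentration at half of the fitted maximal effect; 0% = DMSO-treated cells and -100% = media-only wells without cells; nearly all actives have a fitted effect of over 55% in size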
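Viability by CellTiter-Glo luminescence after 48 h compound exposure at 37C of HT-1080-NT cells (750/well, RPMI, 5% FBS). % activity scaled between DMSO wells and medium-only wells, then curve-fitted and categorized by curve class.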
IL-1B inflam inh – blocks inflammasome-driven IL-1 beta release; THP-1 LPS/ATP IL-1B secretion, AlphaLISA, 16 h; hits give low values; activity change, % at 57.5 µM; actives 4.7% (n = 360,000); AID 743279; in the data active means activity change below about -50%; inconclusive means mostly about -30% to -49%
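THP-1 cells pretreated 1 hr with compounds (up to 57.5 uM final), then stimulated with LPS (250 ng/mL final) plus ATP (1.25 mM final); secreted IL-1B measured by AlphaLISA after 16 hr, decreased signal indicating inhibition.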
DT40 TDP1 no CPT – qHTS for Inhibitors of human tyrosyl-DNA phosphodiesterase 1 (TDP1): qHTS in cells in absence of CPT; AID 686978, 2013; Potency, µM (doses to about 46.2 µM), inactives show top-dose activity change, negative = growth inhibition, usual class: inhibitors; actives 15% (n = 420,000); DT40 Tdp1-/- hTDP1 cells, no CPT, ATP luminescence, 48 h; further: potency means the concentration at half of the fitted maximal effect; nearly all actives have a fitted effect of over 55% in size
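Growth of hTDP1-complemented DT40 Tdp1-knockout cells is measured by ATP luminescence after at least 48 hr compound exposure at 37 °C, with DMSO substituting for the 20 nM CPT used in the parallel screen.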
* = called active by the depositor; ? = inconclusive; · = no result shown; [ ] = another dose, or the depositor's remark. In the library only some 19% were active in any assay of this set; here they are far more common. Unless noted, the call rests on the fitted dose curve; in most records, active means well fitted curve in the direction sought with a large enough effect; inconclusive means small, poorly fitted or top-dose-only effect, or another doubt; inactive means no such curve, though single readings can be large; an effect the other way counts as inactive or inconclusive. Unless noted, on the % scale 0 is the no-effect control and ±100 the full control effect.

SMILES	DT40 TDP1 CPT	HT1080 IDH1KD tx	HT1080NT lethal	IL-1B inflam inh	DT40 TDP1 no CPT
COc1ccc(NC(=O)c2oc3ccccc3c2NC(=O)c2cc3ccccc3o2)cc1	?	·	·	·	4.11µM*
CC(=O)c1ccc([N+](C)(C)C)cc1	16.7%	·	·	·	-1.5%
O=C(C1=C[C@H](C2CCCCC2)C[C@H](OCCCCO)O1)N1CCN(Cc2ccccc2)CC1	20.6µM*	4.7%	-1.2%	-8.7	?
CCN(CC)S(=O)(=O)c1cc(C(=O)Nc2cccnc2)ccc1Cl	-21.3%	-9.2%	-3.8%[9.24 µM]	12.7	-14.3%
CCn1c(C)[n+](CC)c2ccc(C(=O)N(C)c3ccccc3)cc21	-2.8%	2.6%	-0.1%	0.0	9.8%
NC(=O)CSc1oc(-c2ccc(F)cc2)nc1S(=O)(=O)c1ccccc1	-8.9%	-17.3%	-6.2%	-2.7	-14.8%
CC1(C(=O)NS(=O)(=O)c2ccc3c(c2)CCO3)CCN1C(=O)c1ccccc1CCc1ccccc1 (stereo not drawn)	?	4.8%	-1.2%	-15.2	?
Cn1c(=O)c2c(nc(CN3CCN(c4ccccc4F)CC3)n2Cc2ccccc2F)n(C)c1=O	6.51µM*	·	·	·	5.17µM*
COC(=O)c1cc(=O)n(Cc2ccc3c(c2)OCO3)c(=Nc2ccc(F)cc2)s1	?	1.9%	1.7%	-9.1	?
CCOCCCNC(=O)C(NC(=O)c1cnccn1)c1ccc(C)cc1 (stereo not drawn)	0.2%	18.2%	15.3%	1.2	2.9%
CN(C(=O)CSc1nc2ccccc2n1Cc1cccc(C(F)(F)F)c1)c1ccccc1	18.4µM*	·	·	·	16.4µM*
Fc1cc(F)c2nc(N3CCCC3)sc2c1	-5.1%	3.8%	9.1%	-13.4	7.9%
COc1ccc(N2CCN(c3cc(C(=O)Nc4cc(OC)c(OC)c(OC)c4)ncn3)CC2)cc1OC	14.6µM*	?	?	34.0	18.4µM*
Cc1cccc(NC(=O)c2onc3c2CCCC3)n1	9.2µM*	?	-28.0%	-3.5	?
Cc1ccc(C(=O)OCC(=O)N2CCC(c3ccccc3)=N2)cc1	?	10.4%	5.4%	-85.1*	?
CCNc1ccc(C(=O)N/N=C/c2c(C)nn(-c3ccccc3)c2N2CCCC2)cc1[N+](=O)[O-]	18.4µM*	18.8%	22.4%	18.1	?
Brc1cccc[n+]1CCCC[n+]1ccccc1Br	8.91µM*	·	·	·	15.8µM*
O=C(NCc1ccccc1Cl)C(=O)NCC1OCCN1S(=O)(=O)c1cccs1 (stereo not drawn)	5.1%	0.7%	24.9%	0.0	-21.1%
CC(=O)N1CCN(C(=O)COC(=O)/C=C/c2ccccc2[N+](=O)[O-])CC1	-19.9%	4.7%	1.0%	9.5	3.3%
Cc1ccc(C(=O)CCS(=O)(=O)c2ccc(Cl)cc2)cc1	2.91µM*	-4.9%	12.9%	0.0	2.91µM*
OC(COC(c1ccc(F)cc1)c1ccc(F)cc1)CN1CCCC1 (stereo not drawn)	-2.2%	-1.1%	-1.4%	3.3	?
COc1cccc(C2C(C(N)=O)=C(C)Nc3nc(CCCO)nn32)c1 (stereo not drawn)	-1.2%	-11.5%	1.4%	-11.0	13.0%
CCCC(=O)Nc1ccc2c(c1)nc(CN1CCN(C(=O)OCC)CC1)n2C	0.1%	-3.5%	2.9%	24.4	-6.2%
CCOC(=O)Cc1csc(NC(=S)NC(=O)CC(C)C)n1	-4.3%	-19.7%	-15.7%	35.9	-24.4%
CCCCNCCOCCOc1ccc(C)cc1Br	16.4µM*	-23.2%	-30.0%	-25.3	23.1µM*
SMILES	DT40 TDP1 CPT	HT1080 IDH1KD tx	HT1080NT lethal	IL-1B inflam inh	DT40 TDP1 no CPT
CCN(c1ccccc1C)S(=O)(=O)c1nnc(NC(=O)c2ccccc2C)s1	?	·	·	·	18.4µM*
CCOC(=O)C1(C)/C(=N/Nc2ccccc2Cl)C(=O)C(=O)N1c1ccccc1 (stereo not drawn)	1.5%	0.7%	-1.0%	41.3	-23.5%
Cc1cccc(-c2nc(CSCC(=O)NCc3cccs3)c(C)o2)c1	?	-10.3%	16.6%	-23.4	?
CCOC(=O)c1cc(-c2ccc(N)cc2)sc1N	18.4µM*	?	-8.4%	?	20.6µM*
Cn1c(-c2ccccc2)c(C=O)c2ccccc21	-24.3%	-1.6%	9.1%	-2.4	-26.8%
CCNc1ncc2nc(-c3cn(C)c4ccccc34)c(=O)n(CCC#N)c2n1	-1.7%	·	·	·	2.7%
CCOC(=O)[C@]12CCC=C1N(Cc1ccc3c(c1)OCO3)C(=O)[C@H](CC(=O)NCCCCc1ccccc1)C2	?	?	?	-69.0*	20.6µM*
Cc1onc(-c2ccccc2Cl)c1C(=O)N1CC(C)CC(C)C1 (stereo not drawn)	14.6µM*	-15.2%	-23.1%	3.8	10.3µM*
O=C(Oc1c(Br)cc([N+](=O)[O-])cc1Br)c1cccnc1	18.4µM*	?	?	0.0	?
CC1CC(C)CN(C(=S)NC2CCCCC2)C1 (stereo not drawn)	?	0.7%	-1.7%	13.6	25.9µM*
O=C(Nc1cccc(Cl)c1N1CCCC1)c1ccc([N+](=O)[O-])o1	-29.5%	2.2%	-15.9%	-83.7*	-26.9%
Cc1ccc(OCCOCCNC(C)C)c(Br)c1	-26.6%	-7.6%	-13.8%	-58.2*	-23.4%
COCc1cc(Sc2ccc(Br)cc2)nc(-c2ccccc2)n1	-16.5%	-4.0%	-3.1%	5.8	?
Cc1ccc(S(=O)(=O)N2CCN(C(=O)C3CCN(C(=O)c4ccccc4C)CC3)CC2)cc1C	?	-9.6%	-3.8%	21.0	?
CCC1CN(Cc2cn[nH]c2-c2ccc(F)cc2)Cc2cc(OC)ccc2O1 (stereo not drawn)	?	·	·	·	20.6µM*
COCCN(Cc1cc2cc3c(cc2nc1Cl)OCO3)C(=O)Nc1ccccc1OC	16.4µM*	2.6%	-14.9%	-25.9	23.1µM*
O=C(Nc1c(C(=O)Nc2ccc(F)cc2)oc2ccccc12)c1cc2ccccc2o1	?	·	·	·	18.4µM*
Cc1ccc(/C=C/C2=NN(C)C(=O)CC2)cc1	-1.9%	-1.4%	-4.2%	-18.0	?
CCCC(=O)OC/C(O)=C(\C#N)c1nc2ccccc2[nH]1	-13.6%	-0.1%	-7.1%	-105.2*	?
Cc1ccccc1NC(=O)Cn1c(=O)n(CCC(=O)N2CCc3ccccc3C2)c(=O)c2ccccc21	16.4µM*	·	·	·	14.6µM*
COc1cc(C=C(c2nc3ccccc3s2)c2nc3ccccc3s2)ccc1O	-17.9%	?	?	-89.6*	-27.6%
COC(=O)c1c(C)oc2ccc(NS(=O)(=O)c3cccs3)cc12	?	-15.1%	-0.2%	-10.0	-56.6%
